The results in this text go back to PubChem BioAssay (Tox21).

The nature of assay [1]: qHTS assay to identify small molecule antagonists of the glucocorticoid receptor (GR) signaling pathway - cell viability counter screen (AID 720693). Note: nearly all actives have a fitted effect of over 55% in size. For orientation: Quantitative high-throughput screening tests each substance at several concentrations.
Assay [2] is described as follows: qHTS assay for identifying genotoxic compounds that show differential cytotoxicity against isogenic chicken DT40 cell lines with known DNA damage response pathways - wild type cell line (AID 743012). Note: nearly all actives have a fitted effect of over 60% in size. Note: potency is the fitted concentration of half-maximal effect. A digest of the protocol: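 Using parental DT40 (300 cells/well), compounds delivered in DMSO incubate 40 h at 37 C/5% CO2. CellTiter-Glo reagent then stands 30 min at room temperature, and luminescence gives cell viability.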

Assay [3] in a line: qHTS assay for identifying genotoxic compounds that show differential cytotoxicity against isogenic chicken DT40 cell lines with known DNA damage response pathways - Rev3 mutant cell line (AID 743014). Note: nearly all actives have a fitted effect of over 55% in size. Note: potency is the fitted concentration of half-maximal effect.
Assay [4] is described as follows: qHTS assay for identifying genotoxic compounds that show differential cytotoxicity against isogenic chicken DT40 cell lines with known DNA damage response pathways - Rad54/Ku70 mutant cell line (AID 743015). Note: nearly all actives have a fitted effect of over 60% in size. Note: potency is the fitted concentration of half-maximal effect.
Assay [5] in a line: qHTS assay to identify small molecule antagonists of the androgen receptor (AR) signaling pathway - cell viability counter screen (AID 743033; note: nearly all actives have a fitted effect of over 45% in size).
Assay [6] is described as follows: qHTS assay to identify small molecule antagonists of the androgen receptor (AR) signaling pathway using the MDA cell line - cell viability counter screen (AID 743041; note: nearly all actives have a fitted effect of over 45% in size). The method, boiled down: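 Viability counter screen run alongside the AR antagonist reporter: cells seeded 5 h before compound, R1881 added, 16 h incubation at 37C without CO2, fluorescent CellTiter-Fluor signal quantified.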

A short description of assay [7]: qHTS assay to identify small molecule antagonists of the thyroid receptor (TR) signaling pathway - cell viability counter screen (AID 743064). Note: nearly all actives have a fitted effect of over 50% in size. A digest of the protocol:
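GH3.TRE-Luc cells, 4 h pre-plating; cpd + T3 1 nM final; 37 °C 23.5 h; CellTiter-Fluor 30 min; fluorescence read.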

For assay [8], the system named is thyroid hormone receptor (rat, GH3 cells). Nature of the assay: qHTS assay to identify small molecule agonists of the thyroid receptor (TR) signaling pathway (AID 743066; calls by dose curve).
The nature of assay [9]: qHTS assay to identify small molecule antagonists of the estrogen receptor alpha (ER-alpha) signaling pathway - cell viability counter screen (AID 743074; calls by dose curve;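 note: HEK293 cells carrying ER-alpha-UAS-bla reporter stimulated with 17beta-estradiol; nearly all actives have a fitted effect of over 45% in size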).
A short description of assay [10]: qHTS assay to identify small molecule antagonists of the estrogen receptor alpha (ER-alpha) signaling pathway using the BG1 cell line - cell viability counter screen (AID 743081).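 Note: compound given together with 17beta-estradiol as the ER stimulus; series mostly up to about 70 µM; nearly all actives have a fitted effect of over 45% in size.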
For another assay, the target named is Aromatase (Homo sapiens) (UniProt P11511). Nature of the assay: qHTS assay to identify aromatase inhibitors (AID 743083). Note: series mostly up to about 70 µM; nearly all actives have a fitted effect of over 55% in size.
Assay [11] can be described thus: qHTS assay to identify aromatase inhibitors - cell viability counter screen (AID 743084).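 Note: cells stimulated with testosterone during compound exposure; nearly all actives have a fitted effect of over 55% in size.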
For assay [12], the target named is Aryl hydrocarbon receptor (Homo sapiens) (UniProt P35869). In words: qHTS assay to identify small molecule that activate the aryl hydrocarbon receptor (AhR) signaling pathway (AID 743085). Note: nearly all actives have a fitted effect of over 15% in size. Note: potency is the fitted concentration of half-maximal effect. The method, boiled down: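 Luminescence read-out: ONE-Glo reagent, 30 min at room temperature, in HG2L7.5c1 HepG2 reporter cells treated 24 h at 37C. Viability was measured beforehand by CellTiter-Fluor fluorescence after 30 min at 37C.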

Assay [13] deals with Estrogen receptor (Homo sapiens) (UniProt P03372). Nature of the assay: qHTS assay to identify small molecule antagonists of the estrogen receptor alpha (ER-alpha) signaling pathway (AID 743069; active = well fitted curve in the direction sought with a large enough effect in the signal ratio in the repeat runs, not every such curve was filed as active; inconclusive = weak or mixed curves, or effect the other way; inactive = no such curve, though single readings can be large or run the other way; the % refers to the signal ratio; note: potency is the fitted concentration of half-maximal effect). The method, boiled down:
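Estradiol-stimulated ER-alpha-UAS-bla HEK293 cells, 18 hr compound exposure at 37C. LiveBLAzer B/G substrate, 2 hr RT, fluorescence read.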

For assay [14] the target is unchanged. In words: qHTS assay to identify small molecule agonists of the estrogen receptor alpha (ER-alpha) signaling pathway (AID 743075; calls by dose curve;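 note: HEK293 GripTite cells with ER-alpha and UAS-driven beta-lactamase reporter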; note: potency is the fitted concentration of half-maximal effect).
Assay [15] shares this target. In words: qHTS assay to identify small molecule agonists of the estrogen receptor alpha (ER-alpha) signaling pathway using the BG1 cell line (AID 743079). Note: nearly all actives have a fitted effect of over 20% in size. Note: potency is the fitted concentration of half-maximal effect.

SMILES strings stand for the structures. Values joined by “and” are separate entries in the source; they are usually repeats but may differ in a detail not shown here. Equal values may be shown once. Where a structure was tested more than once in an assay, its records may differ in their call. Active and inactive are the calls of the source. Unless noted, calls come from the whole dose curve; as a rule, active = well fitted curve in the direction sought with a large enough effect in the repeat runs; inconclusive = weak or mixed curves; inactive = no such curve, though single readings can be large; an effect the other way counts as inactive or inconclusive.

Sequence of Aryl hydrocarbon receptor (Homo sapiens) (P35869 whole entry, looked up): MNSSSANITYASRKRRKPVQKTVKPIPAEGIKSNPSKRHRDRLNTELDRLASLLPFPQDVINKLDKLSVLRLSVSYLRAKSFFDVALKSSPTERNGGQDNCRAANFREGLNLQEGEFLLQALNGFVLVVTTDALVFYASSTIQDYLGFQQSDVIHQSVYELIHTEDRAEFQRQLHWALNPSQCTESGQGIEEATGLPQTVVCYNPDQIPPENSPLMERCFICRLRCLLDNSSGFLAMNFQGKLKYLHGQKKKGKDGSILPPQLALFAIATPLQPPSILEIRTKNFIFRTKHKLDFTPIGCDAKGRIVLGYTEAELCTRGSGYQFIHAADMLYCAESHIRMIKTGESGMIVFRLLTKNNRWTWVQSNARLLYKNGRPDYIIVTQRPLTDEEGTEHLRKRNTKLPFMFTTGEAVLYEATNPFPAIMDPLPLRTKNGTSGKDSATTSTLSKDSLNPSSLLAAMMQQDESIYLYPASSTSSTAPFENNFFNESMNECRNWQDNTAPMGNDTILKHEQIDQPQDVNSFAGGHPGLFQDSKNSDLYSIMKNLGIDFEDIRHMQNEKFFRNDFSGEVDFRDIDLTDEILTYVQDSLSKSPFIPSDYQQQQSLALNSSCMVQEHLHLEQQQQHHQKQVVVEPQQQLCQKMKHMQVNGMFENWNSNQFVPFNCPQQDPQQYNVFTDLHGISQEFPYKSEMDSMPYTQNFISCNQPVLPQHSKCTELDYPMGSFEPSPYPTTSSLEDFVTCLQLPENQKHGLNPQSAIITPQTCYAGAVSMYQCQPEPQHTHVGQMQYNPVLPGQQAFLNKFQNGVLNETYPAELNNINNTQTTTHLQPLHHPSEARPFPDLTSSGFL
Sequence of Aromatase (Homo sapiens) (P11511 whole entry, looked up): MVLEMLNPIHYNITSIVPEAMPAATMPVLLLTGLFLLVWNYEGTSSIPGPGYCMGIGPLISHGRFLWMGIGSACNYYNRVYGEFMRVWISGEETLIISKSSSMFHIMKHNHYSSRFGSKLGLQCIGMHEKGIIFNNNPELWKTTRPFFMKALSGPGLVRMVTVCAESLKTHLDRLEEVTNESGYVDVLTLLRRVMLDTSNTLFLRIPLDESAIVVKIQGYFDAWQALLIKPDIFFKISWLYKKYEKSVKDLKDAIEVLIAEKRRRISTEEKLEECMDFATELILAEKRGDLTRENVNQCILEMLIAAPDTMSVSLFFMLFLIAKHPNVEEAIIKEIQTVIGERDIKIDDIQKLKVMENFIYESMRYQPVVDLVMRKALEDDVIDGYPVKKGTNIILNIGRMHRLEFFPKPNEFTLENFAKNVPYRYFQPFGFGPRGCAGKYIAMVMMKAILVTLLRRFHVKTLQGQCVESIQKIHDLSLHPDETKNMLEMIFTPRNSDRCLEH
Sequence of Estrogen receptor (Homo sapiens) (P03372 whole entry, looked up): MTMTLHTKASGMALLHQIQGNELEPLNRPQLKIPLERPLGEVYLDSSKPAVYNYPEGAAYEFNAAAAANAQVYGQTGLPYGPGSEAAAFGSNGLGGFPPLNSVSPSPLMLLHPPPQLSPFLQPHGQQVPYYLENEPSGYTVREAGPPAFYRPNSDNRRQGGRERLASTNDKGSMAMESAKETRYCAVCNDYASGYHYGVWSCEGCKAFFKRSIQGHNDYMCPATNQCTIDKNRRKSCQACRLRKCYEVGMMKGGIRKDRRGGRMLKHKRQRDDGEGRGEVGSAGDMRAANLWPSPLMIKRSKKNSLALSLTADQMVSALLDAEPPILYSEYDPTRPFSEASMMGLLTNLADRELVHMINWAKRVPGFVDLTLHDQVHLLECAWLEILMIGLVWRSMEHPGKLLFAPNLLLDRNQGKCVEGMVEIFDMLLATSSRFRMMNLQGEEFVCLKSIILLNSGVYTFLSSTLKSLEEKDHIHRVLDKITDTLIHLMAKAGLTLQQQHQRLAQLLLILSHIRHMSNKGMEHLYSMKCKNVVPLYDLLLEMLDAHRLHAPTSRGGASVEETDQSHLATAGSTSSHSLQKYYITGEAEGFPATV

For `CCCC[N+]1(C)CCCCC1`, the Potency entry in assay [1], in assay [2], in assay [3], in [4], in assay [5] and in assay [6] was “inactive” each time. Further, the Potency entry (in assay [7]; in assay [8]; in [9]; in assay [10]; in the assay with Aromatase (Homo sapiens); in [11]) was “inactive” in each case. Further, in assay [12], the Potency entry is “inactive”.
For `O=C(O)c1ccccc1O`, the Potency result in [1], in assay [2], in assay [3], in assay [4], in assay [5] and in [6] was “inactive” each time. Further, the Potency entry in [7], in assay [8], in assay [9] and in assay [10] was “inactive” in each case.
Take `O=P1(N(CCCl)CCCl)NCCCO1` (stereo unspecified): the Potency entry in assay [1], in [2], in [3], in [4], in assay [5] and in [6] was “inactive” in each case. For the same compound, the Potency result in [7], in assay [8], in assay [13], in assay [9], in assay [14] and in assay [10] was “inactive” in each case. Further, the Potency entry (with Aromatase (Homo sapiens); in assay [11]; in assay [12]) was “inactive” each time. In addition, in [15], the Potency result is “inactive and 27.3 µM (active)”.
In the case of `O=C(O)c1nc(Cl)ccc1Cl`, the Potency result in [1], in assay [2], in [3], in [4], in [5] and in assay [6] was “inactive” in each case. Besides, the Potency entry in [7], in [8], in assay [13], in assay [9], in assay [14] and in assay [15] was “inactive” throughout. Besides, the Potency entry (in [10]; in the assay with Aromatase (Homo sapiens); in [11]) was “inactive” in each case. The Potency in assay [12] was 22.4 µM (active) and inactive.
Regarding `COP(=O)(OC)C(O)C(Cl)(Cl)Cl` (stereo unspecified), the Potency entry in assay [1], in assay [2], in assay [3], in [4], in [5] and in assay [6] was “inactive” in each case. In addition, the Potency result (in assay [7]; in assay [8]; in assay [9]; in [10]; with Aromatase (Homo sapiens); in assay [11]) was “inactive” each time. Moreover, the Potency result in [12] is “inactive”.
Consider `CC(=O)O`, for which the Potency entry in [1], in assay [2], in [3], in [4], in assay [5] and in assay [6] was “inactive” each time. Also, the Potency entry (in [7]; in assay [8]; in assay [9]; in assay [10]; in the assay with Aromatase (Homo sapiens); in [11]) was “inactive” each time. The Potency result in [12] is “inactive”.
Take `C[C@]12CCC(=O)C=C1CC[C@@H]1[C@@H]2CC[C@]2(C)C(=O)CC[C@@H]12`: the Potency entry in assay [1], in assay [5], in [6], in [7], in [8] and in [9] was “inactive” throughout. The Potency result (in [10]; with Aromatase (Homo sapiens); in assay [11]; in assay [12]) was “inactive” each time. Besides, the Potency was 23.7 µM (active) and 27.3 µM (active) in assay [2]; 29.8 µM (active) and 47.7 µM (active) and 54.5 µM (active) in [3]; 26.6 µM (active) and 42.5 µM (active) and 27.3 µM (active) in assay [4]; 27.1 µM [activator] (active) and inactive in assay [14]; 1.5 µM (active) and 4.25 µM (active) and 4.33 µM (active) in assay [15].
With `O=C(O)C(Cl)(Cl)Cl`, the Potency result in assay [1], in assay [2], in assay [3], in assay [4], in assay [5] and in [6] was “inactive” each time. Also, the Potency result (in assay [7]; in assay [8]; in assay [9]; in assay [10]; with Aromatase (Homo sapiens); in assay [11]) was “inactive” throughout.
Regarding `Cc1cc(-c2ccc(N)c(C)c2)ccc1N`, the Potency entry in assay [1], in [2], in [5], in [6], in assay [7] and in [8] was “inactive” each time. The Potency entry (in assay [13]; in assay [9]; in assay [15]; in [10]; in the assay with Aromatase (Homo sapiens); in assay [11]) was “inactive” in each case. In addition, the Potency result was “inactive and 34.3 µM (active)” in [3]; “inactive and 60.9 µM (active)” in [4]; 19.2 nM [inconclusive] (active) and 48.8 µM [inconclusive] (active) and 61.7 µM [inconclusive] (active) in [14].
Turning to `COP(=O)(OC)OC=C(Cl)Cl`, the Potency entry in assay [1], in assay [5], in assay [6], in assay [7], in [8] and in assay [9] was “inactive” in each case. For the same compound, the Potency result (in [14]; in assay [15]; in assay [10]; in the assay with Aromatase (Homo sapiens); in [11]; in assay [12]) was “inactive” throughout. For the same compound, the Potency in assay [2] was 9.44 µM (active) and inactive; in assay [3], 11.9 µM (active) and inactive; in [4] it was 13.3 µM (active) and inactive; in assay [13], 10.7 µM [inhibitor] (active) and inactive.
For `O=c1[nH]c(=O)n(Cl)c(=O)n1Cl`, the Potency entry in assay [1], in [2], in assay [3], in [4], in [5] and in assay [6] was “inactive” throughout. In addition, the Potency result (in assay [7]; in assay [8]; in assay [9]; in assay [10]; in the assay with Aromatase (Homo sapiens); in [11]) was “inactive” in each case. Further, the Potency result in assay [12] is “inactive”.
On to `CCNc1nc(Cl)nc(NCC)n1`, for which the Potency result in [1], in [2], in assay [3], in assay [4], in assay [5] and in assay [6] was “inactive” throughout. Besides, the Potency result in [7], in assay [8], in assay [13], in [9], in assay [14] and in assay [15] was “inactive” each time. Also, the Potency entry (in [10]; with Aromatase (Homo sapiens); in [11]; in [12]) was “inactive” each time.
Turning to `CCCCn1cc[n+](C)c1C`, the Potency result in [1], in [2], in [3], in assay [4], in assay [5] and in [6] was “inactive” each time. In addition, the Potency entry (in assay [7]; in [8]; in [9]; in [10]; with Aromatase (Homo sapiens); in assay [11]) was “inactive” in each case. Besides, in [12], the Potency result is “inactive”.
